Source: PubChem
SARS 3CLpro inh – SARS-CoV 3CLpro protease inhibition; P0C6X7; recombinant SARS-CoV 3CLpro, quenched FRET peptide cleavage; inhibition, % at 6 µM; 290,000 compounds, 0.14% hits; AID 1706; in the data active = inhibition above about 12%
GDH-TPI inh – GDH-TPI coupled enzyme inhibition counter-screen | 360,000 compounds, 1.2% hits | AID 588335 | GDH-TPI coupled enzyme counterscreen, NADH absorbance | inhibition, % at 4.8 µM; in the data active = inhibition above about 30%
BH1578 lux ind – quorum light induction in luxS cqsA deficient V. cholerae; activation, % at 18.7 µM; AID 588436; 350,000 compounds, 0.16% hits; V. cholerae BH1578 lux reporter, luminescence, 6 h; in the data active = activation mostly above about 9.7%, no sharp cut-off
Mtb FBA inh – inhibits M. tuberculosis FBA enzyme; P9WQA3; purified M. tuberculosis FBA, fluorescence read-out; inhibition, % at 1 µM; 360,000 compounds, 2.3% hits; AID 588726; in the data active = inhibition above about 27%
PrPC TRFRET – inhibitors of human cell surface prion protein PrPC; 370,000 compounds, 0.43% hits; inhibition, % at 13.8 µM; TR-FRET read-out; AID 720596; in the data active = inhibition above about 24%
PrPC TRFRET cf – cell surface PrPC inhibition, TR-FRET confirmation. cell surface PrPC level. AID 743200. inhibition, % at 13.8 µM. 1,500 compounds, 65% hits. shares compounds with PrPC TRFRET; in the data active = inhibition above about 25%
LD9 cytotox – LD9 cell cytotoxicity, PrPc inhibitor counter-screen. shares compounds with PrPC TRFRET. LD9 cells cytotoxicity, luminescence viability. inhibition, % at 13.8 µM. 1,500 compounds, 29% hits. AID 743201; in the data active = inhibition above about 9.5%
A number is an active result; 0 = inactive; - = no result shown. Sampled rows, rich in hits. Any-hit rate of the full collection: about 3.9%.

SMILES | SARS 3CLpro inh | GDH-TPI inh | BH1578 lux ind | Mtb FBA inh | PrPC TRFRET | PrPC TRFRET cf | LD9 cytotox
Cc1c(OCC(=O)Nc2cccnc2)ccc2c3c(c(=O)oc12)CCC3 | 0 | 0 | 0 | 0 | 0 | - | -
O=C(CCC(=O)c1cccs1)NC(c1ccccc1)c1ccccc1 | 0 | 0 | 0 | 0 | 33 | 0 | 0
O=C(Oc1ccc(/C=N/NC(=O)c2ccco2)cc1)c1ccccc1 | - | 0 | 0 | 0 | 0 | - | -
COc1cccc(N2CCN(c3ncnc4c3[nH]c3ccccc34)CC2C)c1 (centres undefined) | 0 | - | - | - | 55 | 75 | 90
COc1cc(CN2CCN(Cc3cccc(OC)c3OC)CC2)cc(OC)c1 | 0 | 0 | 0 | 0 | 28 | 0 | 0
Oc1ccc(CN2CCCCC2)c2cccnc12 | 0 | 0 | 0 | 0 | 0 | - | -
Cn1c(SCc2ccc(Cl)cc2)nnc1-c1ccc2nonc2c1 | 0 | 0 | 0 | 0 | 70 | 0 | 0
CN(C)S(=O)(=O)c1ccc(N2CCCC2)c(C(=O)Nc2ccccc2)c1 | - | 0 | 0 | 0 | 42 | 41 | 0
O=S(c1ccc2ccccc2c1)c1cnns1 (centres undefined) | 0 | 0 | 0 | 0 | 34 | 0 | 76
COc1ccccc1-c1cc(C(=O)N2CCCc3ccccc32)no1 | 0 | 0 | 0 | 0 | 0 | - | -
NC(Cc1ccc(Cl)cc1)c1csc(Nc2ncccn2)n1 (centres undefined) | - | 0 | 0 | 0 | 52 | 60 | 13
CC1CC1C(=O)Nc1nc(-c2cccs2)c(-c2cccs2)s1 (centres undefined) | 0 | 0 | 0 | 0 | 25 | 0 | 0
Cc1ccc(S(=O)(=O)N2CCCCC2)cc1NC(=O)CSc1ncnc2ccccc12 | 0 | 0 | 0 | 0 | 63 | 71 | 0
CC(C)NC(=S)n1cc(C(=O)c2cc(Cl)cc(Cl)c2O)cn1 | 0 | 0 | 0 | 0 | 41 | 0 | 0
CCN(CC)C(=S)Nc1cc(C(=O)OC)ccc1C(=O)OC | 0 | 0 | 0 | 0 | 25 | 0 | 0
CCOC(=O)CC(=O)CSc1nc2ccc(OC)cc2cc1C | 0 | 0 | 0 | 0 | 0 | - | -
COCCCN1C(=O)C(=O)/C(=C(/O)c2ccc(OCC(C)C)cc2C)C1c1cccnc1 (centres undefined) | 0 | 44 | 0 | 0 | 26 | 36 | 0
CC(C)(C)c1ccc(OCCC(=O)Nc2cccc(S(=O)(=O)N3CCCCC3)c2)cc1 | 0 | 0 | 0 | 0 | 24 | 0 | 0
Cc1ccc(NC(=S)NCC23C=CC(O2)C2C(=O)N(c4ccc(C)cc4)C(=O)C23)cc1 (centres undefined) | 0 | 0 | 0 | 0 | 0 | - | -
O=C(COC(=O)CCC(=O)c1cccs1)Nc1cccc(S(=O)(=O)N2CCOCC2)c1 | 0 | 0 | 0 | 0 | 0 | - | -
O=C(Nc1ccc(-c2nnc3n2CCCCC3)cc1)c1ccco1 | 0 | 0 | 0 | 0 | 0 | - | -
CC(=O)c1cccc(NC(=O)c2cnn3c(C)cc(C)nc23)c1 | - | - | - | - | 0 | - | -
CCCCc1nnc(NC(=O)C2CC(=O)N(c3ccc(C)cc3)C2)s1 (centres undefined) | 0 | 0 | 0 | 0 | 0 | - | -
NS(=O)(=O)c1ccc(CCNCc2ccccc2OCc2ccc(Cl)cc2)cc1 | 0 | 0 | 0 | 0 | 0 | - | -
N#Cc1nc(Cc2cccc3ccccc23)oc1NCCN1CCOCC1 | 0 | 0 | 0 | 0 | 0 | - | -
SMILES | SARS 3CLpro inh | GDH-TPI inh | BH1578 lux ind | Mtb FBA inh | PrPC TRFRET | PrPC TRFRET cf | LD9 cytotox
Cc1ccc2cccc(NS(=O)(=O)c3ccccc3)c2n1 | 0 | - | - | - | 34 | 67 | 71
Cc1cccc(CS(=O)(=O)c2ncc(Cl)c(C(=O)NCc3ccccc3)n2)c1 | 0 | 0 | 0 | 0 | 26 | 0 | 46
O=C(COC(=O)COc1ccc(Cl)cc1)NC1CC1 | - | 0 | 0 | 0 | 0 | - | -
O=S(=O)(Nc1cccc2cccnc12)c1ccc(S(=O)(=O)N2CCCC2)cc1 | 0 | 0 | 0 | 0 | 37 | 0 | 24
CNc1c2cccc(C)c2nc2c(C(=O)NCCN(C)C)cccc12 | - | 0 | 0 | 0 | 29 | 62 | 59
C#CCNC(=O)C[C@H]1C[C@@]2(C(=O)OC)C(=C[C@H](C(C)C)O[C@@H]2C2CC2)N(CCCCCCCC)C1=O | - | - | - | - | 0 | - | -
CCOC(=O)Cn1cc(C(=O)c2ccco2)c2ccccc21 | 0 | 0 | 0 | 0 | 0 | - | -
Cc1nc(NC(=O)/C=C/c2ccccc2)sc1C(=O)N(C)C | 0 | 0 | 0 | 0 | 0 | - | -
c1csc(CNc2nc(NCC3CCCCC3)c3sccc3n2)c1 | - | 0 | 0 | 0 | 26 | 26 | 14
O=C(NCCC(=O)N(Cc1ccco1)Cc1cccs1)c1ccc([N+](=O)[O-])cc1 | - | 0 | 0 | 0 | 0 | - | -
O=[N+]([O-])c1c(Nc2cccc(O)c2)cc(Cl)c2nonc12 | 0 | 0 | 0 | 0 | 85 | 92 | 98
Cc1nn(Cc2ccc(Cl)c(Cl)c2)c(C)c1NC(=O)c1cc(-c2ccco2)on1 | 0 | 0 | 0 | 0 | 38 | 31 | 0
COc1cccc(S(=O)(=O)N2CCN(Cc3ccc4c(c3)OCO4)CC2)c1 | 0 | 0 | 0 | 0 | 0 | - | -
CCOC(=O)[C@]12CCC=C1N(Cc1cccc3ccccc13)C(=O)[C@H](CC(=O)NCCCOC)C2 | - | - | - | - | 0 | - | -
CC(=O)c1cc2c(cc1NS(=O)(=O)c1cccc(C(=O)O)c1)OCO2 | 0 | 0 | 0 | 0 | 0 | - | -
CCN(CC)C(=O)c1cccc(-c2csc(C(C)(O)c3ccncc3)n2)c1 (centres undefined) | - | 0 | 0 | 0 | 40 | 30 | 0
N#Cc1ccc(-c2nc3ccc(Br)cn3c2Cc2cccc(F)c2)cc1 | - | - | - | 0 | 29 | 88 | 0
O=C(NCc1ccccc1)[C@@H]1CCCN1C(=O)[C@H]1CCCN1C(=O)c1ccc(F)c(C(F)(F)F)c1 | - | - | - | - | 0 | - | -
CC(N)C(=O)NC1C2C(=C(O)CC(O)C2O)C(=O)OC1(C)C(Cl)Cl (centres undefined) | - | 0 | 0 | 0 | 93 | 100 | 26
Oc1ccc(-c2cnc3c(Nc4cccc(OC(F)(F)C(F)F)c4)nccn23)cc1 | - | 0 | 0 | 0 | 25 | 25 | 0
COC(=O)[C@@H](Cc1ccccc1)NC(=O)[C@H]1O[C@@H](n2cnc3c(=O)[nH]c(N)nc32)[C@H](O)[C@@H]1O | - | - | - | - | 0 | - | -
CCOC(=O)N1CCN(C(=O)C2CCN(S(=O)(=O)CC)CC2)CC1 | 0 | 0 | 0 | 0 | 0 | - | -
O=C([C@H]1O[C@@H](n2ccc(=O)[nH]c2=O)[C@H](O)[C@@H]1O)N1CCC(F)(F)CC1 | - | - | - | 0 | 0 | - | -
CCc1ccc(C(O)c2ncc(-c3cccc4ccccc34)[nH]2)cc1 (centres undefined) | - | 0 | 0 | 0 | 0 | - | -
COc1cc2[nH]c(=S)nc(NCCC(C)C)c2cc1OC | 0 | 0 | 0 | 0 | 0 | - | -
CC(=O)Nc1ccc(S(=O)(=O)Nc2cccc3cccnc23)cc1 | 0 | 0 | 0 | 0 | 0 | - | -
CC1CCC2(CC1)C(Nc1cccc(Cl)c1)=NC(=S)N2CC#N (centres undefined) | 0 | 0 | 0 | 0 | 36 | 39 | 0
Cc1nn(-c2ccc(Cl)cn2)c2c1C(=O)CC(C)(C)C2Br (centres undefined) | - | 0 | 0 | 0 | 0 | - | -
O=C(CCSc1ccccc1)N1CCN(c2ccccc2)CC1 | 0 | 0 | 0 | 0 | 0 | - | -
CCS(=O)(=O)c1ncc(Cl)c(C(=O)Nc2ccc(S(=O)(=O)N(C)c3ccccc3)cc2)n1 | 0 | 0 | 0 | 0 | 89 | 102 | 97
